Among the data in PubChem BioAssay (NCATS) are Potency values, retold here.

The source made the active and inactive calls. How the calls were made is not given here. A value given as a limit tells only on which side of the number the result lay.
Potency means the concentration at half of the fitted maximal effect.

In this test the test system is HIV-1 nucleocapsid protein NCp7 (binding to TG oligonucleotide). Description: HIV Nucleocapsid (AID 346).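 Further: potency is for inhibitors that block NC binding and lower polarization.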 The settings on record: HIV-1 NC / fluorescein-TGTGTGTG probe, fluorescence polarization. A digest of the protocol:
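Fluorescence polarization binding of 100 nM HIV-1 NC to 10 nM fluorescein-labelled TG4xF oligonucleotide. Buffer was Hepes pH 7.5 with 250mM NaCl, 1uM ZnCl2, TCEP and 2-mercaptoethanol. Compounds were incubated 1 hr at room temperature before the read.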
`COC(=O)N1CCC2(CCN(Cc3nccs3)CC2)CC1`: the Potency was > 20 µM (inactive).

Take `FC(F)(F)c1ccccc1-c1nc(N2CCOCC2)c2ccccc2n1`: the Potency was > 20 µM (inactive).

As to `COC(=O)N1CCC[C@@]2(CCN(C(c3ccccc3)c3ccccc3)C2)C1`, the Potency is > 20 µM (inactive).

On to `COCCn1c(=O)c(-c2ccccc2)nc2cnc(OCc3ccccc3)nc21`, for which the Potency was > 20 µM (inactive).

As for `CN1CCN(c2ncc3nc(-c4cccc(C#N)c4)c(=O)n(CCC#N)c3n2)CC1`, the Potency is > 20 µM (inactive).

As for `COc1ccc(-n2c(=O)c(C)nc3cncnc32)cc1`, the Potency is > 20 µM (inactive).

For `Cc1noc(C)c1C(=O)N1CCC2(CCCN(c3ccccc3)C2)CC1`, the Potency is > 20 µM (inactive).

Turning to `Cc1nc2cnc(Nc3ccccc3)nc2n(CCC#N)c1=O`, the Potency was > 20 µM (inactive).

For `c1ccc(CNc2cc(-c3ccoc3)ncn2)cc1`, the Potency is > 20 µM (inactive).

`COc1ccc(CNc2ncnc3ccc(-c4ccccc4C#N)cc23)c(OC)c1`: the Potency is > 20 µM (inactive).

In the case of `COc1ccccc1CNc1ccnc(-c2cccnc2)n1`, the Potency is > 20 µM (inactive).

As to `CS(=O)(=O)N1CCC2(CC1)CN(C(=O)Nc1cccc(F)c1)C2`, the Potency is > 20 µM (inactive).

As to `O=C(c1csnn1)N1CCC2(CCCN(c3cccc(-c4ccccc4)c3)C2)CC1`, the Potency was > 20 µM (inactive).

As for `O=C(c1cnccn1)N1CCC2(CC1)CN(Cc1nccs1)C2`, the Potency is > 20 µM (inactive).

Regarding `COc1cccc(Cn2c(=O)c(CCc3ccccc3)nc3cnc(N(C)C)nc32)c1`, the Potency was > 4 µM (inactive).

As for `O=C(c1ccncc1)N1CCC2(CCCN(Cc3ccncc3)C2)CC1`, the Potency was > 20 µM (inactive).

Take `Cc1ccccc1-c1cc(N(C)C)ncn1`: the Potency is > 20 µM (inactive).

Take `COc1ccc(Oc2ncc3nc(-c4cccs4)c(=O)n(-c4ccccc4)c3n2)cc1`: the Potency is > 20 µM (inactive).

As for `Cc1cnc(CNc2ncnc3ccc(-c4ccccc4C)cc23)cn1`, the Potency is > 20 µM (inactive).

As for `N#CCCn1c(=O)c(-c2ccccc2)nc2cnc(Oc3cccc(Cl)c3)nc21`, the Potency was > 20 µM (inactive).

With `Cc1cccc(CNc2ccnc(-c3ccccc3CN(C)C)n2)c1`, the Potency was > 20 µM (inactive).

With `COc1ccccc1CN1CCCC2(CCN(C(=O)c3csnn3)CC2)C1`, the Potency was > 20 µM (inactive).

As to `O=c1c(-c2ccc(F)cc2)nc2cnc(Oc3ccccc3)nc2n1Cc1cccs1`, the Potency was > 20 µM (inactive).

On to `CS(=O)(=O)N1CCC[C@@]2(CCN(c3ccccn3)C2)C1`, for which the Potency was > 20 µM (inactive).

With `CCNc1ncc2nc(-c3cccs3)c(=O)n(Cc3cccc(OC)c3)c2n1`, the Potency is > 4 µM (inactive).
